Where a name gives a salt, the structure may show the parent alone.
What follows are compounds tested on replication-induced senescent mouse newborn dermal fibroblasts (NBF) (assay: relative cell viability of senescent cells (fraction); higher = less killing of senescent cells). Settings: 1 µM; 3 days.
Procedure: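 Replication-induced senescent newborn mouse skin fibroblasts (NBFs) in 24-well plates were treated with a Selleck FDA-approved drug library at 1 µM for 3 days.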

| SMILES | relative cell viability |
| --- | --- |
| Cn1cnc([N+](=O)[O-])c1Sc1ncnc2[nH]cnc12 [Azathioprine] | 0.986 |
| CN(C)c1cc(NC(=O)CNC(C)(C)C)c(O)c2c1CC1CC3C(N(C)C)C(=O)C(C(N)=O)=C(O)C3(O)C(=O)C1=C2O (stereo not given) [Tigecycline] | 0.694 |
| c1ccc2c(CC3=NCCN3)cccc2c1 [Naphazoline HCl] | 0.868 |
| C#Cc1cccc(Nc2ncnc3cc(OC)c(OCCCCCCC(=O)NO)cc23)c1 | 1.02 |
| CC1(C)CCC(c2ccc(Cl)cc2)=C(CN2CCN(c3ccc(C(=O)NS(=O)(=O)c4ccc(N[C@H](CCN5CCOCC5)CSc5ccccc5)c(S(=O)(=O)C(F)(F)F)c4)cc3)CC2)C1 [Navitoclax (ABT-263)] | 1.04 |
| C[C@H]1[C@H](NC(=O)/C(=N\OC(C)(C)C(=O)O)c2csc(N)n2)C(=O)N1S(=O)(=O)O [Aztreonam] | 1.06 |
| Oc1ccc(OCc2ccccc2)cc1 [Monobenzone] | 0.981 |
| COc1cnc(NS(=O)(=O)c2ccc(N)cc2)nc1 [Sulfameter] | 0.763 |
| CCCCC[C@H](O)/C=C/[C@H]1[C@H](O)CC(=O)[C@@H]1CCCCCCC(=O)O [Alprostadil] | 0.875 |
| CCOC(=O)[C@H](CCc1ccccc1)N[C@@H](C)C(=O)N1[C@H](C(=O)O)C[C@@H]2CCC[C@@H]21 [Ramipril] | 0.96 |
| Cc1nc(C(=O)NCC(=O)O)c(O)c2ccc(Oc3ccccc3)cc12 [Roxadustat (FG-4592)] | 1.03 |
| COc1ccccc1OCCNCC(O)COc1cccc2[nH]c3ccccc3c12 (stereo not given) [Carvedilol] | 1.14 |
| COc1cc2nccc(Oc3ccc(NC(=O)C4(C(=O)Nc5ccc(F)cc5)CC4)cc3)c2cc1OC | 0.453 |
| CCOc1nc2cccc(C(=O)O)c2n1Cc1ccc(-c2ccccc2-c2nnn[nH]2)cc1 [Candesartan] | 1.02 |
| CC(C)c1cc(C(=O)N2Cc3ccc(CN4CCN(C)CC4)cc3C2)c(O)cc1O | 0.0951 |
| Nc1ccc(S(=O)(=O)Nc2ncccn2)cc1 [Sulfadiazine] | 1.11 |
| COc1nc(N)nc2c1ncn2[C@@H]1O[C@H](CO)[C@@H](O)[C@@H]1O [Nelarabine] | 1.08 |
| CCOc1ccccc1OCCN[C@H](C)Cc1ccc(OC)c(S(N)(=O)=O)c1 [Tamsulosin hydrochloride] | 1.1 |
| Nc1nc(F)nc2c1ncn2[C@@H]1O[C@H](CO)[C@@H](O)[C@@H]1O [Fludarabine] | 0.0671 |
| Nc1ccn([C@@H]2O[C@H](CO)[C@@H](O)C2(F)F)c(=O)n1 [Gemcitabine] | 0.11 |

| SMILES | relative cell viability |
| --- | --- |
| CN(C)CCC(c1ccc(Cl)cc1)c1ccccn1 (stereo not given) [Chlorpheniramine Maleate] | 0.208 |
| COc1cc(C(=O)NS(=O)(=O)c2ccccc2C)ccc1Cc1cn(C)c2ccc(NC(=O)OC3CCCC3)cc12 [Zafirlukast] | 0.957 |
| O=C(O)c1cc(/N=N/c2ccc(S(=O)(=O)Nc3ccccn3)cc2)ccc1O [Sulfasalazine] | 1.3 |
| Clc1ccc(C(Cn2ccnc2)OCc2c(Cl)cccc2Cl)c(Cl)c1 (stereo not given) [Isoconazole nitrate] | 0.937 |
| Oc1c(Cl)cc(Cl)c2cccnc12 [Chloroxine] | 0.982 |
| Nc1ncn([C@@H]2O[C@H](CO)[C@@H](O)[C@H]2O)c(=O)n1 [Azacitidine] | 0.436 |
| COc1ccc2[nH]c([S@@+]([O-])Cc3ncc(C)c(OC)c3C)nc2c1 [NEXIUM (esomeprazole magnesium)] | 1.07 |
| CNCc1ccc(-c2[nH]c3cc(F)cc4c3c2CCNC4=O)cc1 | 0.0458 |
| CNC(=O)c1cc(Oc2ccc(NC(=O)Nc3ccc(Cl)c(C(F)(F)F)c3)c(F)c2)ccn1 [Regorafenib (BAY 73-4506)] | 0.958 |
| CCn1cc(C(=O)O)c(=O)c2cc(F)c(N3CCNCC3)nc21 [Enoxacin] | 1.05 |
| Nc1cccc2c1CN(C1CCC(=O)NC1=O)C2=O (stereo not given) [Lenalidomide (CC-5013)] | 1.04 |
| C[C@]1(O)C[C@@H](c2nc(-c3ccc4ccc(-c5ccccc5)nc4c3)c3c(N)nccn32)C1 [Linsitinib (OSI-906)] | 0.445 |
| CC(=O)OCC[N+](C)(C)C [Acetylcholine Chloride] | 0.052 |
| NC(=O)c1ncn([C@@H]2O[C@H](CO)[C@@H](O)[C@H]2O)c1N [AICAR (Acadesine)] | 1.02 |
| COc1cc2nc(N3CCN(C(=O)c4ccco4)CC3)nc(N)c2cc1OC [Prazosin HCl] | 0.927 |
| CCn1cc(C(=O)O)c(=O)c2cc(F)c(N3CCN(C)CC3)cc21 [Pefloxacin Mesylate] | 0.993 |
| CC(C)CN(C[C@@H](O)[C@H](Cc1ccccc1)NC(=O)O[C@H]1CO[C@H]2OCC[C@H]21)S(=O)(=O)c1ccc(N)cc1 [Darunavir Ethanolate] | 0.839 |
| CC(C)OC(=O)C(C(=O)OC(C)C)=C1SC=CS1 [Malotilate] | 1.04 |
| C[C@H]1C[C@@H]2[C@H]([C@@H](O)C[C@@]3(C)[C@H]2CC[C@]3(O)C(=O)CO)[C@@]2(C)C=CC(=O)C=C12 [Methylprednisolone] | 1.09 |
| Cc1ccc(C(=O)Nc2ccc(CN3CCN(C)CC3)c(C(F)(F)F)c2)cc1C#Cc1cnc2cccnn12 | 0.964 |
